D1 potentiator: potentiators of human D1 dopamine receptor; potentiation, % at 10 µM; HEK293 TREx D1 cells, calcium flux, dopamine EC20 potentiation; 0.036% of 360,000 active; P21728; in the data active = potentiation above about 30%
Target sequence (P21728 whole entry, looked up): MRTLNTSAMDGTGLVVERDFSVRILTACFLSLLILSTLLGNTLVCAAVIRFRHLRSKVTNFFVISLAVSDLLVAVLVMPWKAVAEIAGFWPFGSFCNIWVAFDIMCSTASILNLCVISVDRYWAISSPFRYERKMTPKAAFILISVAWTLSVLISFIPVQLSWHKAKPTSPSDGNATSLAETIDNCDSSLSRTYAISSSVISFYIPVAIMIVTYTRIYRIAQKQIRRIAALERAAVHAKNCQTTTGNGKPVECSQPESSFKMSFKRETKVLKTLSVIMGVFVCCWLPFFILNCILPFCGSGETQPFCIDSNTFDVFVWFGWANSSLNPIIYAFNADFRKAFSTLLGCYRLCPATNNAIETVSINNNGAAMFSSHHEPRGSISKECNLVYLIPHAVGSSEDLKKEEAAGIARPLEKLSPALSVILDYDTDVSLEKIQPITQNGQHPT
D3 ag: activates the human D3 dopamine receptor; P35462; D3R DiscoveRx beta-arrestin cells, luminescence, 90 min; max activation, %; 0.58% of 410,000 active; AID 652048; in the data active = max activation above about 30%
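Cells at 1500/well, incubated overnight, then treated with pinned compounds (dopamine as control) for 90 min at 37 degrees C. DiscoveRx reagent added for 30 - 60 minutes at room temperature; luminescence read.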
DRD3 antagonist: antagonists of human D3 dopamine receptor | D3R cells, DiscoveRx beta-arrestin luminescence, antagonist mode; hits give low values | max response, negative = inhibition, % | 2.5% of 360,000 active | AID 652054; in the data active = max response below about -50%; inconclusive = no clear call, values can overlap the other calls
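Cells expressing the human receptor were seeded at 1500 cells/well, incubated overnight at 37 degrees C in 5% CO2, then exposed to library compounds with dopamine controls for 90 minutes at 37 degrees C before luminescent detection.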
D1 antag: antagonists of human D1 dopamine receptor | P21728 | HEK293 TREx D1 cells, calcium flux, dopamine EC80; hits give low values | activity change, negative = inhibition, % at 10 µM | 3.2% of 360,000 active; in the data active = activity change below about -30%
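Using tetracycline-induced force-coupled D1 Hek293 cells and a calcium dye, signals were followed for 180 s after compound, then for 180 s after EC80 dopamine, to detect inhibitors.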
D1 ag: activates the human D1 dopamine receptor. P21728. HEK293 T-REx D1 cells, calcium flux, agonist mode. activation, % at 2 µM. 1% of 360,000 active; in the data active = activation above about 30%
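Tetracycline-induced HEK293 TREx D1 cells, force-coupled to calcium signalling, were dye-loaded with a no-wash calcium kit. Compound was pin-added after a 10 s baseline. Fluorescence was read kinetically at 1 cycle/s for 180 s, with calcium rises flagged as agonism.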
A number is an active result; i = inactive; ? = inconclusive; nt = no result given. Shown are actives, neighbours in structure and some others; about 6% of the full set was active somewhere.

SMILES	D1 potentiator	D3 ag	DRD3 antagonist	D1 antag	D1 ag
Cc1cc(-c2nnc3n2N=C(c2ccc(-c4ccccc4)cc2)CS3)n[nH]1	i	i	?	i	63
Cc1ccc(-n2c(C)cc(/C=C3\SC(=O)NC3=O)c2C)cc1	i	i	i	-36.2	i
CCNCc1ccccc1OCc1ccccc1	i	i	i	i	i
CC1(C(=O)NCc2ccccc2)CN(S(C)(=O)=O)CC(=O)N1C1CC1 (stereo unspecified)	nt	i	i	nt	nt
COC(=O)c1sc2cccc(F)c2c1S(=O)(=O)Nc1ccc(C)cc1Cl	i	i	nt	i	i
Cn1cc(-c2cc3n(n2)CCC(=O)N3CCCC(=O)NCc2ccc(F)cc2)c2ccccc21	i	i	nt	-33	i
N#C/C(=C(/O)c1ccccc1F)c1nc2cc(C(F)(F)F)ccc2s1	i	i	i	i	i
CCc1ccc(CN2CCc3nc(Nc4ccc5c(c4)OCCO5)ncc3C2)cc1	i	i	nt	-66.0	i
CC(C)COc1ccc(C(=O)OCCN2CCCCC2)cc1	i	i	i	i	i
CSCCCN1CCCC(CO)(Cc2ccccc2F)C1 (stereo unspecified)	i	i	-56	i	i
COc1cc(Cl)cc(/C=C/c2ccc3ccccc3n2)c1OC(C)=O	i	i	i	i	i
COC(=O)c1ccc(CSc2ncnc3ccccc23)o1	i	i	i	i	i
Cc1cc(C)nc(SCC(=O)c2ccc(O)c(O)c2)n1	i	i	i	i	i
COc1ccc(C2C3C(=O)N(N(C)c4ncc(C(F)(F)F)cc4Cl)C(=O)C3ON2C)cc1 (stereo unspecified)	i	i	i	-31	i
O=S(=O)(c1ccc2nc(Cl)c(Cl)nc2c1)N1CCN(S(=O)(=O)c2c(F)cccc2F)CC1	i	nt	nt	i	i
Nc1c(-c2ccccc2)cc[nH]c1=O	i	nt	nt	i	i
CN(C)c1ccc(/C=C/c2nc3ccccc3c(=O)[nH]2)cc1	i	i	i	i	39
COC(=O)c1cc(S(=O)(=O)NCc2cccc(OC)c2)cn1C	i	i	i	i	i
Cn1c(C=O)c(-c2ccc3cc[nH]c3c2)c2ccccc21	i	31	i	nt	i
CCCSc1nn2c(=O)c3ccccc3nc2s1	i	i	-51	i	i
Nc1nc(N)c2cc(S(=O)(=O)c3ccc4ccccc4c3)ccc2n1	nt	i	i	nt	nt
CCc1ccc(CNC(=O)C2CCN(C(=O)c3ccc(-n4ccc5ccccc54)s3)CC2)cc1	i	i	nt	i	i
Cc1cccc(/C=C\c2nc3ccccc3c(=O)[nH]2)c1	i	i	i	i	i
O=C(Nc1ccc2c(c1)C(=O)NC2=O)c1cc(Cl)ccc1Cl	i	i	i	-31	i
O=S(=O)(NCCC1=CCCCC1)c1cccc(S(=O)(=O)N2CCOCC2)c1	i	i	-71.8	i	i
SMILES	D1 potentiator	D3 ag	DRD3 antagonist	D1 antag	D1 ag
CCOC(=O)C1=C(Cn2cnc3ccccc32)NC(=O)NC1c1ccc(Cl)cc1 (stereo unspecified)	i	32	i	i	i
Nc1cc(OCC(F)(F)F)cc([N+](=O)[O-])c1	i	i	i	i	i
CC(=O)Nc1ccc(S(=O)(=O)N(C)CC(=O)N(C)Cc2sccc2C)cc1	i	i	i	-32.0	i
COc1ccc(-c2nnc(SCC(=O)Nc3cc(F)ccc3C)o2)cc1	nt	i	i	-39	i
C=CCOc1c(CNc2ccc3[nH]c(=O)[nH]c3c2)cccc1OC	i	i	i	i	i
O=[N+]([O-])c1cccc(CN2CCN(c3cccc4[nH]ccc34)CC2)c1	i	i	-97.0	i	i
COc1cccc(CNC(=O)c2cc3c(s2)-c2c(C)cccc2OC3)c1	i	i	nt	-36.5	i
OC(COCc1ccccc1)CN1CCN(Cc2ccc3c(c2)OCO3)CC1 (stereo unspecified)	i	i	i	i	i
O=C(CN1CCN(Cc2ccccc2)CC1)c1c[nH]c2ccccc12	i	i	-54	i	i
Cc1oc2ncn(C)c(=O)c2c1C(=O)NCCCN1CCCCC1C (stereo unspecified)	i	i	nt	i	i
Cc1[nH]c2ccccc2c1SCCNC(=O)c1ccc(F)cc1	i	i	nt	-34	i
Cc1cc(C)c(Cn2cnc3nc4c(cc3c2=O)CCCC4)c(C)c1	i	i	nt	i	i
CCN(C(=O)c1coc(=O)c2ccccc12)c1ccccc1C	i	i	nt	i	i
CN(C)CCNC(=O)COc1ccc(C23CC4CC(CC(C4)C2)C3)cc1	i	i	i	i	32.6
Cc1c(C)n(Cc2ccc(F)cc2)c2ccc(C(=O)NCCCN3CCOCC3)cc12	i	i	?	-37	i
COc1cccc(CN2CCC2(C)C(=O)Nc2cccc(Oc3ccccc3)c2)c1F (stereo unspecified)	nt	i	i	nt	nt
CCC(C(=O)NCCc1ccc(C)cc1)n1nc(C)c2c(C)n(-c3ccccc3)nc2c1=O (stereo unspecified)	i	i	-79	i	i
COc1cc2c(cc1OC)C(=Cc1ccc(N(C)C)cc1)C=C2	nt	33.3	i	nt	nt
CCCc1nc2ccccc2n1CC(O)COc1ccc(NC(C)=O)cc1 (stereo unspecified)	i	i	i	-33.5	i
Cc1cccc(N2CCN(S(=O)(=O)c3ccc4c(c3)C(C(C)C)C(=O)N4)CC2)c1C (stereo unspecified)	i	i	nt	-37	i
CCOC(=O)c1c(NC(=O)C2=C(C)NC(=S)NC2c2ccc(C)cc2)sc(C)c1C (stereo unspecified)	i	i	-53	i	i
CC(CCc1ccc(O)cc1)NCCc1ccc(O)c(O)c1 (stereo unspecified)	nt	108	i	nt	nt
Cc1ccc(NC2=C/C(=N/S(=O)(=O)c3cccs3)c3ccccc3C2=O)cc1C	i	i	i	-45	i
Cc1ccc2oc(C(=O)Nc3sc4c(c3C(=O)NCc3cccnc3)CCCC4)cc(=O)c2c1	i	i	nt	i	i
O=[N+]([O-])/C(=C\Nc1ccccc1)S(=O)(=O)c1ccccc1	i	i	i	-88	i
FC(F)(F)c1cnc(NNC(=S)Nc2ccc(Cl)cc2)c(Cl)c1	i	i	-64.1	i	i
CN(C)CC1CC/C(=C\c2ccc(O)cc2)C1=O (stereo unspecified)	nt	i	-61	nt	nt
O=C(Nc1ccc(NC(=O)c2ccco2)cc1)c1ccco1	i	i	i	i	i
Nc1nc2ccc(N3CCOCC3)cc2s1	i	i	-76	-34	i
Clc1ccc(Nc2ccc(NCc3ccccc3)nn2)cc1	i	i	i	i	i
